Most compounds without a hit are left out; they make up all but 2.7% or so of the library.
ATXN2 expr inh: reduces ATXN2 reporter expression in HEK-293 cells; HEK-293 ATXN2-luciferase reporter, luminescence, 24 h; Potency, µM (titrated, usually from 57 µM), most hits filed as inhibitors; 360,000 tested, 0.72% active; AID 1745845; further: nearly all actives have a fitted effect of over 55% in size
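ATXN2-luciferase reporter cells (luciferase flanked by upstream and downstream ATXN2 gene portions) were treated 24 h at 37 °C with compounds at up to 57 uM. SteadyGlo luminescence gave expression; GF-AFC fluorescence gave viability.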
12-LOX inh: inhibitors of human 12S-lipoxygenase ALOX12; Potency, µM (top dose mostly 108 µM), hits mostly inhibitors; purified 12hLO, xylenol orange hydroperoxide absorbance; AID 1671190; P18054; 580,000 tested, 1.1% active
Target sequence (P18054 whole entry, looked up): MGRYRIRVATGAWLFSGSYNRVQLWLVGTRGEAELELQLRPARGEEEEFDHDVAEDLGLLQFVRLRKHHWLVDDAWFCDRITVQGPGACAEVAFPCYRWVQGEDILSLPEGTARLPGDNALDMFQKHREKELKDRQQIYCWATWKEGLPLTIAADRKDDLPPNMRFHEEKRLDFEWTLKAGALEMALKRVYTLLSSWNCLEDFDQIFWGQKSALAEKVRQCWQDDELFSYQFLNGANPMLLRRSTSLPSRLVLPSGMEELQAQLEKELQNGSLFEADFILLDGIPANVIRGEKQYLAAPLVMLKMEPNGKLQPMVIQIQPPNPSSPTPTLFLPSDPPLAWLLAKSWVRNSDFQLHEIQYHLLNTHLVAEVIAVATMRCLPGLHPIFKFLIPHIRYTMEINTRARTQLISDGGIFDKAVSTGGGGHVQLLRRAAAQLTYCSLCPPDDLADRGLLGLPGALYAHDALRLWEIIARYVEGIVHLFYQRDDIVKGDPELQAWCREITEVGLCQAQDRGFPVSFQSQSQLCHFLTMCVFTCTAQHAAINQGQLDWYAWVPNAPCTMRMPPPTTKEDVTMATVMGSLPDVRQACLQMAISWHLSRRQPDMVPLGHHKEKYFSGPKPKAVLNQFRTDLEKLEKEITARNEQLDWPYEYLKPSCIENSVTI
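Purified human 12hLO at 150 nM in 25 mM Hepes, 0.01% Triton X-100, pH 7.0, preincubated 15 min at room temperature with compound. Reaction started with 40 uM arachidonic acid, 30 min at room temperature. Hydroperoxide measured by Fe-xylenol orange, 573/405 nm absorbance ratio.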
S2 tox: reduces viability in counter-screen for ATXN expression inhibitors; Potency, µM (highest dose often 56.7 µM), hits mostly cytotoxic; S2 cells (HEK-293 line with an ATXN2-luciferase reporter) viability, CellTiter-Fluor protease fluorescence, 24 h; 400,000 tested, 0.49% active; further: nearly all actives have a fitted effect of over 40% in size
TGFb inhibitor: TGF-b pathway inhibition | HepG2 CAGA-GFP TGF-b/SMAD3 reporter, GFP fluorescence, 18 h; TGF-beta stimulated, 500 pg/mL final | Potency, µM (highest dose often 46.1 µM), most hits filed as inhibitors | 410,000 tested, 1.2% active | AID 588855; further: nearly all actives have a fitted effect of over 65% in size
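First, reporter cells (HEPG2 CAGA-GFP) rested 2 h at 37 degrees C. Next, compounds were pinned in and TGF-beta added to 500 pg/mL final. After 18 h, GFP was imaged per cell and summed per well.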
HepG2 viability: kills HepG2 cells in TGF-b inhibitor counter-screen | HepG2 CAGA-GFP viability, ATP luminescence, 18 h | Potency, µM (top dose mostly 46.1 µM), usual class: cytotoxic | 410,000 tested, 0.76% active | AID 588856
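HepG2 CAGA-GFP cells (1000/well, DMEM with 1% FBS) received compound, then TGF-beta at 500 pg/mL final, and were incubated 18 hours at 37 degrees C. Viability was read by CellTiter-Glo luminescence. Media-only wells were set as complete cell-killing and DMSO as no toxicity.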
Of the large screens only hits and unclear results are named; the others gave an inactive call. The call rests on the fitted dose curve; in most records, active means well fitted curve in the direction sought with a large enough effect; inconclusive means small, poorly fitted or top-dose-only effect, or another doubt; inactive means no such curve, though single readings can be large; an effect the other way counts as inactive or inconclusive.

COC(=O)CC(NC(=O)C12CC3CC(CC(C3)C1)C2)C(=O)OC (centres undefined)	none (no result: ATXN2 expr inh, S2 tox, TGFb inhibitor, HepG2 viability)
Cc1noc2c(NCc3cccnc3)cc(-c3cccc(C(F)(F)F)c3)nc12	none (no result: ATXN2 expr inh, S2 tox, TGFb inhibitor, HepG2 viability)
CC1(Cc2cccc(F)c2)C(=O)Nc2ccc(S(=O)(=O)NC3CCCCC3)cc21 (centres undefined)	ATXN2 expr inh inconclusive, S2 tox inconclusive
CC1(Cc2ccc(Cl)c(Cl)c2)C(=O)Nc2ccc(S(=O)(=O)NC3CCCCC3)cc21 (centres undefined)	12-LOX inh inconclusive, TGFb inhibitor 13µM
Cc1cccc(NC(=O)CSc2ccc(-c3ccccn3)nn2)c1	TGFb inhibitor inconclusive (no result: ATXN2 expr inh, S2 tox)
COc1ccc2[nH]c(C(=O)NCC(=O)Nc3ccc4c(c3)OCCO4)cc2c1OC	none (no result: ATXN2 expr inh, S2 tox, TGFb inhibitor, HepG2 viability)
CCOC(=O)C(C(=O)OCC)c1cc(Br)c2noc3c2c1C(=O)c1ccccc1-3	ATXN2 expr inh 11µM, 12-LOX inh inconclusive, S2 tox 20µM, TGFb inhibitor 6.3µM
CCC(=O)Nc1cccc(NC(=O)c2cnn(-c3ccccc3F)c2C)c1C	none (no result: ATXN2 expr inh, S2 tox, TGFb inhibitor, HepG2 viability)
COc1ccc(CNCCC(c2ccc(OC(C)C)cc2)C(C)C)cc1OC (centres undefined)	ATXN2 expr inh 32µM, TGFb inhibitor inconclusive, HepG2 viability 16µM (no result: S2 tox)
O=C(CCCC(=O)c1ccccc1)Nc1ccc(F)cc1	none
COc1ccccc1C(=O)N1CCC(c2nc3ccccc3o2)CC1	none (no result: ATXN2 expr inh, S2 tox, TGFb inhibitor, HepG2 viability)
COc1cc(NS(=O)(=O)c2ccc(NC(=S)NC(=O)c3ccc(F)c(F)c3)cc2)nc(OC)n1	12-LOX inh 12.6µM
O=C1CSc2ccc(C(=O)Nc3cccc(S(=O)(=O)Nc4ccc(Br)cc4)c3)cc2N1	12-LOX inh inconclusive, S2 tox inconclusive, TGFb inhibitor 12.6µM, HepG2 viability 15.8µM (no result: ATXN2 expr inh)
CC(C)C1C(=O)N(Cc2cn(CCC3OCCO3)nn2)CCS(=O)(=O)N1Cc1ccc(-c2ccc(Cl)cc2)cc1 (centres undefined)	ATXN2 expr inh 28µM, S2 tox inconclusive, TGFb inhibitor inconclusive
Cc1cc(C)cc(N(C(=O)C23CC4CC(CC(C4)C2)C3)C2C=CS(=O)(=O)C2)c1 (centres undefined)	none (no result: ATXN2 expr inh, S2 tox, TGFb inhibitor, HepG2 viability)
CC(C)c1cc(C(=O)N2Cc3ccc(CN4CCN(C)CC4)cc3C2)c(O)cc1O	ATXN2 expr inh 0.22µM, 12-LOX inh inconclusive (no result: S2 tox, TGFb inhibitor, HepG2 viability)
Cc1sc(N2CCCC2)nc1-c1ccc(NS(C)(=O)=O)cc1	12-LOX inh 35µM (no result: ATXN2 expr inh, S2 tox, TGFb inhibitor, HepG2 viability)
O=C1c2ccccc2NC(c2cnc3ccccc3n2)N1c1ccccc1 (centres undefined)	none (no result: ATXN2 expr inh, S2 tox, TGFb inhibitor, HepG2 viability)
Cc1nc(NC(=O)CSc2nc3ccccc3s2)sc1C(=O)N(C)C	12-LOX inh 39.8µM
COc1ccc(C(=O)C(CN2CCOCC2)c2ccccc2)cc1 (centres undefined)	ATXN2 expr inh inconclusive, S2 tox 17.8µM, TGFb inhibitor inconclusive
COc1ccc(/C=C2\SC(=S)N(CCCC(=O)N3CCOCC3)C2=O)cc1OC	none
N#Cc1cccc(NC(=O)CNc2ccccc2C(N)=O)c1	none (no result: ATXN2 expr inh, S2 tox, TGFb inhibitor, HepG2 viability)
O=C1NCCCCCN(Cc2cccc(F)c2)[C@@H]2C[C@@H](C(=O)N3CCc4ccccc4C3)C[C@H]12	none (no result: ATXN2 expr inh, S2 tox, TGFb inhibitor, HepG2 viability)
CCCOc1cccc(C(=O)NC(=S)Nc2cccc(NC(=O)c3ccccc3Cl)c2)c1	12-LOX inh 12.6µM, TGFb inhibitor inconclusive
CCCCCCOc1ccc(CNc2cccc3ccccc23)cc1	12-LOX inh 4.47µM (no result: ATXN2 expr inh, S2 tox, TGFb inhibitor, HepG2 viability)
CCCCNc1c(-c2cccc(-c3cc(C(C)=O)cs3)c2)nc2ccc(C)cn12	ATXN2 expr inh inconclusive, S2 tox 15.8µM, TGFb inhibitor inconclusive, HepG2 viability 17.8µM
CCOC(=O)C1CCN([C@H]2CS(=O)(=O)C[C@@H]2S(=O)(=O)c2ccc(OC)cc2)CC1	none (no result: ATXN2 expr inh, S2 tox, TGFb inhibitor, HepG2 viability)
Cc1cc(N/N=C/c2ccc(O)c(C)c2O)nc(-c2ccccc2O)n1	ATXN2 expr inh inconclusive, S2 tox 15.8µM, TGFb inhibitor inconclusive, HepG2 viability 11.2µM
CC(=NNc1nc2ccccc2s1)c1ccncn1	ATXN2 expr inh inconclusive, TGFb inhibitor inconclusive (no result: S2 tox)
O=[N+]([O-])c1ccc(/C=N/Nc2ncccc2[N+](=O)[O-])s1	HepG2 viability 5.01µM
OC(c1cn2cc(-c3ccccc3)nc2s1)(C(F)(F)F)C(F)(F)F	none (no result: ATXN2 expr inh, S2 tox, TGFb inhibitor, HepG2 viability)
O=C(CCCN1C(=O)/C(=C/c2cccc(Br)c2)SC1=S)Nc1ccccn1	ATXN2 expr inh 10µM, S2 tox inconclusive
Cc1ccc(C(=O)Nc2cccc(-c3nc4ccccc4o3)c2)c(Cl)c1	none
O=C(COC(=O)C1CC2C=CC1C2)Nc1c(Br)cc([N+](=O)[O-])cc1Br (centres undefined)	12-LOX inh 22.4µM
CCN(CC)c1ccc(N=Cc2c(C)[nH]c3ccccc23)cc1	12-LOX inh inconclusive, TGFb inhibitor 11µM, HepG2 viability 2.8µM
COc1cccc(/C=N/Nc2ncccc2[N+](=O)[O-])c1OC	ATXN2 expr inh 3.16µM
C/C(=N\NC(=S)NCc1ccccc1)c1ccc(C(C)(C)C)cc1	12-LOX inh 35µM, TGFb inhibitor inconclusive
COc1cc(-c2nc3nc(C)cc(C)n3c2Nc2ccc(Cl)cc2)ccc1O	TGFb inhibitor 13µM (no result: ATXN2 expr inh, S2 tox)

Bioassay records: PubChem, National Center for Advancing Translational Sciences (NCATS)
